Assay results published in PubChem BioAssay (Tox21).
“And” between values parts separate entries of the source, which are not always exact repeats. Equal values may be shown once. Records with an inconclusive call do not appear. Unmarked numbers belong to inactive results. The source made the active and inactive calls. The call rests on the fitted dose curve; in most records, active means well fitted cell-killing curve with a large enough effect in the repeat runs; inconclusive means weak or mixed curves, or effect the other way; inactive means flat fitted curve, though single readings scatter.

assay: qHTS RealTime-Glo MT Cell Viability Assay in HEK293 cells - 40 hour (AID 1224874); conditions: RealTime-Glo luminescence; max response: active compounds read low; further: nearly all actives have a fitted effect of over 50% in size
Description: U.S. Tox21 Program National Center for Advancing Translational Sciences [NCATS] NIH Chemical Genomics Center [NCGC] U.S. Environmental Protection Agency [EPA] National Institutes of Environmental Health Sciences [NIEHS] National Toxicology Program [NTP] U.S. Food and Drug Administration [FDA] Tox21 Assay Overview: Measure of cell viability is critical in the cell-base assay. Analysis of cell viability is necessary for the characterization of cell responses to cytotoxic drugs and environmental stress. A RealTime-Glo MT Cell Viability Assay to monitor cell viability in real time of continues cell culture during 40 hours of compound treatment was used to screen Tox21 10K library compounds in Hek293 cells. The RealTime-Glo MT Cell Viability Assay is a nonlytic, homogeneous, bioluminescent method to measure cell viability in real time using a simple, plate-based method. The assay involves adding NanoLuc luciferase and a cell-permeant prosubstrate to cells in culture. Viable cells reduce the proprietary prosubstrate to generate a substrate for NanoLuc luciferase. This substrate diffuses from cells into the surrounding culture medium, where it is rapidly used by the NanoLuc Enzyme to produce a luminescent signal. The signal correlates with the number of viable cells, making the assay well suited for cytotoxicity studies.
Tox21 Assay Protocol Summary: The mixture of Hek293 cell suspension and reagents were dispensed at 600cells/6 ul/well in 1536-well tissue culture treated black solid bottom plates using a Multidrop dispenser. After the assay plates were incubated at a 37 C/5% CO2 incubator for 5 hours, 23 nL of compounds dissolved in DMSO, positive and negative controls was transferred to the assay plate by a pintool work station. The plates were incubated at 37 C for 40 hours. The luminescence intensity were measured at 0h, 8h, 16h, 24h, 32h and 40h time points using ViewLux plate reader during compound treatment.
On the % scale 0 is the no-effect control and ±100 the full control effect; potency means the concentration at half of the fitted maximal effect.

SMILES | max response | Potency
CC(C)(CCl)C(=O)Cl | 0.815% | 
Nc1nc(N)nc(N)n1 | 14.5% | 
CCOC(=O)COc1cc(-c2nn(C)c(OC(F)F)c2Cl)c(F)cc1Cl | -5.9% | 
C=CC(=O)OC | 0.596% | 
CCOC(=O)C(Cl)C(C)=O (stereo not given) | -9.27% | 
c1cc2ccc3cccc4ccc(c1)c2c34 | -0.186% | 
C[C@@H]1CC[C@H]2[C@@H](C)C(=O)O[C@@H]3O[C@@]4(C)CC[C@@H]1[C@]32OO4 | -5.45% | 
CCC(Br)(CC)C(=O)NC(N)=O | 5.12% | 
CC(C)=CCOc1c2occc2cc2ccc(=O)oc12 | -18% | 
C[C@H]1CNCCc2ccc(Cl)cc21 | -6.61% | 
O=C1C(Cl)C(CCl)CN1c1cccc(C(F)(F)F)c1 (stereo not given) |  | 24.5 µM (active)
C=CCCl | -3.44% | 
Clc1ccc(C2(Cn3cncn3)CC(Br)CO2)c(Cl)c1 (stereo not given) |  | 21.7 µM (active)
N#CCC#N | -1.97% | 
O=C(NC(=O)c1c(F)cccc1F)Nc1ccc(OC(F)(F)C(F)OC(F)(F)F)c(Cl)c1 (stereo not given) | -1.18% | 
CS/C(C)=N/OC(=O)N(C)SN(C)C(=O)O/N=C(\C)SC |  | 43.6 µM (active)
C=CCN1CC[C@]23c4c5ccc(O)c4O[C@H]2C(=O)CC[C@@]3(O)[C@H]1C5 | -0.323% | 
CC(Cl)C(C)Cl (stereo not given) | 1.04% | 
IC(I)=C(I)I |  | 6.16 µM (active)
Cn1cc[n+](C)c1 (tested in a mixture with another compound) | 6.73% | 

SMILES | max response | Potency
Cc1ccc2ccccc2c1 | 0.388% | 
N#C/C(N)=C(/N)C#N | 0.894% | 
O=C=Nc1ccc(Cl)cc1 | -3% | 
CCOP(=O)(OCC)SCCSCC | 0.908% and 6.69% | 
CC1(C)[C@H](C=C(Cl)Cl)[C@@H]1C(=O)O[C@@H](C#N)c1cccc(Oc2ccccc2)c1 | 0.601% | 
Brc1ccc(Oc2ccccc2)cc1 | 1.37% and 1.64% | 
N#CCc1ccccc1 | 2.97% | 
NC(=O)C(Cl)(Cl)Cl | 16.8% | 
C=C(C#N)CCC#N | 5.63% | 
CC(=O)CCC(C)=O | 11.7% | 
O=C(C(Cl)(Cl)Cl)C(Cl)(Cl)Cl | -7.45% | 
CCCCCCCCCC(=O)O[C@H]1CC[C@H]2[C@@H]3CCC4=CC(=O)CC[C@@H]4[C@H]3CC[C@]12C | 3.16% | 
[O-][Cl+]O | 2.38% | 
CCOP(=S)(OCC)SCn1nnc2ccccc2c1=O |  | 19.5 µM (active)
C=COC(C)=O | 2.49% | 
O=[N+]([O-])c1ccccc1CCl | 8.2% | 
COc1cc(CC(C)N)cc2c1OCO2 (stereo not given) | -17.7% | 
C=CC[C@]1(O)CC[C@H]2[C@@H]3CCC4=CC(=O)CCC4=C3C=C[C@@]21C |  | 19 µM (active)
ClC=C(Cl)Cl | 18.6% | 
BrCCCCBr | 17.9% | 
